Compound activity deposited in PubChem by National Center for Advancing Translational Sciences (NCATS).
IL-1B inflam inh: qHTS for Inhibitors of Inflammasome Signaling: IL-1-beta AlphaLISA Primary Screen; 4.7% of 360,000 active; THP-1 LPS/ATP IL-1B secretion, AlphaLISA, 16 h; hits give low values; activity change, % at 57.5 µM; in the data active = activity change below about -50%; inconclusive = mostly about -30% to -49%
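Secreted IL-1B measured by AlphaLISA bead assay after 16 h compound exposure of THP-1 cells; compounds (final up to 57.5 uM) added 1 h before LPS (250 ng/mL) and ATP (1.25 mM) stimulation; lower signal means less secretion.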
DT40 TDP1 CPT: qHTS for Inhibitors of human tyrosyl-DNA phosphodiesterase 1 (TDP1): qHTS in cells in presence of CPT; chicken DT40 Tdp1-/-;hTDP1 cells + 20 nM CPT, ATP luminescence, 48 h; AID 686979, 2013; 12% of 420,000 active; Potency, µM (top dose mostly 46.2 µM), without a hit: top-dose activity change, negative = growth inhibition, most hits filed as inhibitors; also: potency is read from the fitted curve at half-maximal effect; nearly all actives have a fitted effect of over 55% in size
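Cell growth measured by CellTiter-Glo luminescence after a minimum 48 h, 37 C compound exposure with 20 nM CPT in Tdp1-knockout DT40 cells stably expressing hTDP1, seeded 400/well; qHTS titration format.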
TDP1 inh: qHTS Assay for Inhibitors of Tyrosyl-DNA Phosphodiesterase (TDP1); 0.28% of 350,000 active; Tyrosyl-DNA phosphodiesterase 1 (Homo sapiens), Q9NUW8; Potency, µM (titrated, usually from 130 µM), for inactives: top-dose activity change, negative = inhibition, actives largely listed as inhibitors; recombinant TDP1, AlphaScreen DNA substrate cleavage; also: potency is read from the fitted curve at half-maximal effect; nearly all actives have a fitted effect of over 40% in size
Target sequence (Q9NUW8 whole entry, looked up): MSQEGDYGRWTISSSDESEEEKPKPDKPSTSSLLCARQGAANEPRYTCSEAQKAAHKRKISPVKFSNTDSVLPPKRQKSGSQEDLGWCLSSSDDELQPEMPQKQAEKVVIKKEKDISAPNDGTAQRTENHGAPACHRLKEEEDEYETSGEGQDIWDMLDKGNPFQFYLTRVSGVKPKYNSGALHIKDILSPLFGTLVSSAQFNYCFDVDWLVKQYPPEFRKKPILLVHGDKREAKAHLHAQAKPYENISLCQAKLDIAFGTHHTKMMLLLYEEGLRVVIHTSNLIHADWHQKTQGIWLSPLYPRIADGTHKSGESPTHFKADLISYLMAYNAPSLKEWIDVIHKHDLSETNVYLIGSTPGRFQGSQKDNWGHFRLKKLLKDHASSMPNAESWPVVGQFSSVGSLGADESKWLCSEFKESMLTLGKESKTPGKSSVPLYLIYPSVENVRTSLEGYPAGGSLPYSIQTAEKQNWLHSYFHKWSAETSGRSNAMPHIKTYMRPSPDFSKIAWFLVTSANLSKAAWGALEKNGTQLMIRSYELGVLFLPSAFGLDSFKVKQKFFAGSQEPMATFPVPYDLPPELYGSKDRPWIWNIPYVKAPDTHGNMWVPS
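Here, a 5' biotin and 3' phosphotyrosine-FITC DNA oligonucleotide reports Tdp1 activity: intact substrate bridges AlphaScreen beads, while cleavage leaves a 3' phosphate and drops signal. All incubations at room temperature.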
Giardia kill: Small Molecules that selectively kill Giardia lamblia: qHTS. activity change, % at 7.66 µM, hits read low. AID 540267, 2011. 0.15% of 340,000 active. Giardia lamblia trophozoite viability; in the data active = activity change below about -80%; inconclusive = between about -30% and that limit;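 also: parasites exposed to compound for two days anaerobically before the ATP read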
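Luminescent ATP signal served as the viability read-out, measured 15-30 min after adding ATP detection reagent to trophozoites that had been incubated with compounds for 48 hrs at 37 deg C anaerobically at 100 cells/well.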
ELG1 repair inh: qHTS screen for small molecules that inhibit ELG1-dependent DNA repair in human embryonic kidney (HEK293T) cells expressing luciferase-tagged ELG1 | HEK293T ELG1-luciferase reporter, luminescence, 16 h; DNA damage induced by 5-fluorouridine | Potency, µM (highest dose often 46.1 µM), without a hit: at the highest dose activity change, negative = inhibition, most hits filed as inhibitors | 2.3% of 330,000 active | AID 504467, 2011; also: potency is read from the fitted curve at half-maximal effect; nearly all actives have a fitted effect of over 55% in size
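Luminescence from the luciferase reporter, measured 30 min after ONE-Glo reagent at room temperature, was the read-out. Beforehand, 2,000 cells per well were exposed for 16 hr at 37 °C to 5-fluorouridine together with compound or vehicle.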
DT40 TDP1 no CPT: qHTS for Inhibitors of human tyrosyl-DNA phosphodiesterase 1 (TDP1): qHTS in cells in absence of CPT; DT40 Tdp1-/- hTDP1 cells, no CPT, ATP luminescence, 48 h; Potency, µM (series often up to 46.2 µM), without a hit: at the highest dose activity change, negative = growth inhibition, hits mostly inhibitors; AID 686978, 2013; 15% of 420,000 active; also: potency is read from the fitted curve at half-maximal effect; nearly all actives have a fitted effect of over 55% in size
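DT40 Tdp1-/-;hTDP1 cells, no CPT (DMSO vehicle only), 400 cells/well; compounds pin-transferred; ≥48 hr, 37 °C; CellTiter-Glo 30 min RT dark, luminescence read.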
Starred values were filed as active, the others as inactive; ? = inconclusive; . = not tested or not shown; [ ] = remark or other dose. Rows were chosen to be rich in hits. Some 19% of all compounds tested hit in one or more screens of this group. Unless noted, calls follow the shape of the dose curve; as a rule, active = well fitted curve in the direction sought with a large enough effect; inconclusive = small, poorly fitted or top-dose-only effect, or another doubt; inactive = no such curve, though single readings can be large; an effect the other way counts as inactive or inconclusive. % is scaled to controls: 0 for no effect and ±100 for the full control effect.

SMILES	IL-1B inflam inh	DT40 TDP1 CPT	TDP1 inh	Giardia kill	ELG1 repair inh	DT40 TDP1 no CPT
COC(=O)C/C=C\[C@@H](C)[C@@H](/C=N\O[C@@H](C)c1cn([C@H]2COC[C@H]2O)nn1)NS(=O)(=O)c1ccc(C)cc1	.	.	-1%[21 µM]	.	.	.
Cc1sc2ncn(CC(=O)N(CC(=O)NC3CCCC3)Cc3cccs3)c(=O)c2c1C	-7	?	3%	8	?	?
Cc1cc(C(=O)NCCc2ccc(Cl)cc2)c2c(C)nn(-c3cccc(F)c3)c2n1	.	-28%	5%	.	.	-21%
Cc1cccc(OCC(=O)NCC2(N3CCN(C)CC3)CCCCC2)c1	.	?	6%	.	.	?
Cc1cc(Br)cc(/C=N/NC(=O)c2ccc3c(c2)OCO3)c1O	69	18µM*	.	37	?	23µM*
COc1cccc(-n2cc(C(=O)NCc3ccccc3OC)c3ccccc3c2=O)c1	.	?	4%	.	.	?
CC(C)N(Cc1nccn1C)C(=O)c1ccc2oc(CCCc3ccccc3)nc2c1	0	18µM*	10%	2	9%	23µM*
COc1ccc2oc(C(=O)Nc3nc4ccccc4[nH]3)c(C)c2c1	-21	21µM*	.	-5	?	10µM*
Cc1ccc(O)c(C(=O)c2cc(C#N)c(=O)n(C(C)c3ccccc3)c2)c1 (centres undefined)	-15	?	7%	-7	?	15µM*
Cc1cc(NCCCN)nc(-c2ccccc2O)n1	-62*	?	-2%	4	24%	?
CCC(C)[C@H]1CN=C(N)N1CCc1cccc(F)c1 (some centres undefined)	-20	18µM*	.	-6	.	13µM*
COc1ccc(OCc2ccc(-c3nc(C#N)c(NCc4ccc(F)cc4)o3)o2)cc1	.	?	5%	.	.	23µM*
CC1=C(C(=O)N2CCOCC2)CC(CC(=O)NC2CC2)C(=O)N1Cc1ccc(C(C)(C)C)cc1 (centres undefined)	11	-26%	.	.	.	-28%
CC(C)c1ccc(CN(Cc2ccco2)c2cnc(S(C)(=O)=O)nc2C(=O)Nc2ccccc2)cc1	.	18µM*	4%	.	.	12µM*
Cc1cccc(NCC(=O)N/N=C\c2cccc(Oc3ccccc3)c2)c1	-1	?	5%	3	1%	?
COc1ccc(NC(=O)c2c(NCc3cccs3)sc3c2CCCCC3)c(OC)c1	.	?	8%	.	.	15µM*
O=C(CN1C(=O)NC2(CCOc3ccccc32)C1=O)Nc1ccc2c(c1)OCCO2 (centres undefined)	-26	-21%	2%	30	0%	-15%
CNc1oc(Cc2ccccc2)nc1S(=O)(=O)c1ccccc1	0	15µM*	9%	-5	10%	6.5µM*
Cc1c(C(N)=O)sc2ncn(CC(=O)N3CCC(C)CC3)c(=O)c12	14	-15%	1%	6	7%	4%
CCCCC1CCC(C(=O)Nc2ccc(N3CCOCC3)cc2N2CCOCC2)CC1 (centres undefined)	4	?	5%	9	25%	?
CC(=O)N1CCN(c2ccc(S(=O)(=O)N3CCCCC3)cc2[N+](=O)[O-])CC1	6	-23%	2%	?	?	?
